From PubChem BioAssay AID1159580 (chemical genetic matrix, 2015)
“And” between values parts separate entries of the source, which are not always exact repeats. Equal entries are not always repeated. Screen size: about 5,500 compounds; about 2,000 (36%) were called active. Inconclusive results (about 18%) are left out. Cut-off read from the data, not from the text of the source: active = normalized growth mostly below about 0.91 (no sharp cut-off); inconclusive = no clear call, values can overlap the other calls; inactive = mostly above about 0.92. This is one part of the list.

Test: chemical genetic growth profiling, strain panel (AID 1159580);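 note: tested at 20 µM; growth read once vehicle control cultures reached saturation at 30 °C; 1 = growth at the plate median or of vehicle wells; lower values mean less growth of the strain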
Settings: S. cerevisiae deletion strains, growth OD

Measured: normalized growth

CCC1(C)CC(=O)NC1=O (stereo not given)
inactive: locus YAL013W, strain DEP1, active compounds read low 1.01 and 1.05 | locus YAL021C, strain ccr4, active compounds read low 0.987 | locus YAL026C, strain drs2, active compounds read low 0.986 | locus YAL030W, strain snc1, active compounds read low 0.954 | locus YAL040C, strain CLN3, active compounds read low 0.994 | locus YBL061C, strain skt5, active compounds read low 0.993 | locus YBR009C, strain hhf1, active compounds read low 0.97 | locus YBR021W, strain FUR4, active compounds read low 1.01 | locus YBR023C, strain chs3, active compounds read low 0.958 | locus YBR171W, strain sec66, active compounds read low 0.983 | locus YBR229C, strain ROT2, active compounds read low 1.01 | locus YBR231C, strain swc5, active compounds read low 0.991 | locus YBR279W, strain paf1, active compounds read low 0.973 | locus YCL011C, strain gbp2, active compounds read low 0.992 | locus YCL016C, strain dcc1, active compounds read low 0.986 | locus YCL029C, strain bik1, active compounds read low 1.02 | locus YCL061C, strain MRC1 (second series), active compounds read low 1.01 | locus YCL069W, strain vba3, active compounds read low 0.977 | locus YCR088W, strain abp1, active compounds read low 0.974 | locus YDL005C, strain med2, active compounds read low 0.974 | locus YDL035C, strain GPR1, active compounds read low 0.999 | locus YDL040C, strain nat1, active compounds read low 0.995 | locus YDL074C, strain BRE1, active compounds read low 0.977 | locus YDL101C, strain DUN1, active compounds read low 1.01 | locus YDL134C, strain PPH21, active compounds read low 1.02 | locus YDL185W, strain tfp1, active compounds read low 1.02 | locus YDL192W, strain arf1, active compounds read low 1.02 | locus YDR001C, strain nth1, active compounds read low 0.964 | locus YDR069C, strain doa4, active compounds read low 0.991 | locus YDR101C, strain arx1, active compounds read low 1.04 | locus YDR137W, strain rgp1, active compounds read low 0.979 | locus YDR150W, strain NUM1, active compounds read low 1.01 | locus YDR159W, strain sac3, active compounds read low 0.986 | locus YDR162C, strain NBP2, active compounds read low 1.02 | locus YDR195W, strain ref2 0.953 | locus YDR297W, strain sur2, active compounds read low 0.981 | locus YDR318W, strain mcm21, active compounds read low 1.01 | locus YDR334W, strain swr1, active compounds read low 0.952 | locus YDR335W, strain msn5, active compounds read low 0.969 | locus YDR363W, strain ESC2, active compounds read low 1.02 | locus YDR388W, active compounds read low 1.02 | locus YDR392W, strain spt3, active compounds read low 0.962 | locus YDR502C, strain sam2, active compounds read low 1.01 | locus YEL003W, strain gim4, active compounds read low 0.978 | locus YEL037C, strain rad23, active compounds read low 0.975 | locus YEL061C, strain CIN8 (second series), active compounds read low 0.982 | locus YEL061C, strain CIN8, active compounds read low 1.01 | locus YER002W, strain NOP16, active compounds read low 1.01 | locus YER015W, strain faa2, active compounds read low 0.96 | locus YER016W, strain bim1, active compounds read low 0.981 | locus YER110C, active compounds read low 1.02 | locus YER111C, strain swi4, active compounds read low 0.983 | locus YER155C, strain BEM2 (second series), active compounds read low 0.973 | locus YER155C, strain BEM2, active compounds read low 0.999 | locus YER167W, strain BCK2, active compounds read low 1.01 | locus YFR010W, strain ubp6, active compounds read low 0.974 | locus YGL078C, strain dbp3, active compounds read low 1.01 | locus YGL086W, strain mad1, active compounds read low 1.01 | locus YGL167C, strain pmr1, active compounds read low 0.982 | locus YGL173C, strain kem1, active compounds read low 0.98 | locus YGL227W, strain vid30, active compounds read low 0.985 | locus YGL240W, strain doc1, active compounds read low 0.971 | locus YGL248W, strain PDE1, active compounds read low 1 | locus YGL253W, strain hxk2, active compounds read low 0.981 | locus YGR078C, strain PAC10, active compounds read low 1 and 0.997 | locus YGR135W, strain pre9, active compounds read low 1.02 | locus YGR229C, strain SMI1, active compounds read low 1.01 and 1.03 | locus YGR252W, strain gcn5, active compounds read low 0.98 | locus YHR013C, strain ard1, active compounds read low 0.94 | locus YHR027C, strain rpn1, active compounds read low 0.978 | locus YHR030C, strain SLT2, active compounds read low 1.01 and 0.972 | locus YHR079C, strain IRE1 (second series), active compounds read low 1.02 | locus YHR079C, strain IRE1, active compounds read low 0.978 | locus YHR094C, strain hxt1, active compounds read low 1.02 | locus YHR129C, strain ARP1, active compounds read low 1 | locus YHR142W, strain chs7, active compounds read low 0.967 | locus YHR200W, strain rpn10, active compounds read low 1.02 | locus YIL066C, strain RNR3, active compounds read low 1.01 | locus YIL073C, strain SPO22, active compounds read low 1.06 | locus YIL125W, strain kgd1, active compounds read low 1.01 | locus YIR030C, strain dcg1, active compounds read low 1.02 | locus YJL092W, strain hpr5, active compounds read low 0.974 | locus YJL095W, strain BCK1 (second series), active compounds read low 0.982 | locus YJL095W, strain BCK1, active compounds read low 0.989 and 0.973 | locus YJL115W, strain asf1, active compounds read low 0.959 | locus YJL129C, strain trk1, active compounds read low 0.943 | locus YJL134W, strain LCB3, active compounds read low 1.01 | locus YJL154C, strain vps35, active compounds read low 0.971 | locus YJL164C, strain tpk1, active compounds read low 0.974 | locus YJL166W, strain qcr8, active compounds read low 0.974 | locus YJL168C, strain set2, active compounds read low 1.01 | locus YJL187C, strain SWE1 (second series), active compounds read low 1.01 | locus YJL187C, strain SWE1, active compounds read low 0.98 | locus YJR043C, strain POL32, active compounds read low 1.02 | locus YJR066W, strain TOR1, active compounds read low 0.95
